Out of some 360,000 compounds screened, about 3,700 (1%) were called active. What follows is part of a selection rich in actives, with near analogues and random picks from the rest. Values without a mark were called inactive. Cut-off read from the data, not from the text of the source: active = activation above about 30%; inactive = the rest.
Each compound was assayed against D(1A) dopamine receptor (Homo sapiens) (UniProt P21728) (assay: Allosteric Agonists of the Human D1 Dopamine Receptor: qHTS). Conditions: HEK293 T-REx D1 cells, calcium flux, agonist mode; at 2 µM; stronger effect = higher value.
Chain of D(1A) dopamine receptor (Homo sapiens) (P21728 whole entry, looked up): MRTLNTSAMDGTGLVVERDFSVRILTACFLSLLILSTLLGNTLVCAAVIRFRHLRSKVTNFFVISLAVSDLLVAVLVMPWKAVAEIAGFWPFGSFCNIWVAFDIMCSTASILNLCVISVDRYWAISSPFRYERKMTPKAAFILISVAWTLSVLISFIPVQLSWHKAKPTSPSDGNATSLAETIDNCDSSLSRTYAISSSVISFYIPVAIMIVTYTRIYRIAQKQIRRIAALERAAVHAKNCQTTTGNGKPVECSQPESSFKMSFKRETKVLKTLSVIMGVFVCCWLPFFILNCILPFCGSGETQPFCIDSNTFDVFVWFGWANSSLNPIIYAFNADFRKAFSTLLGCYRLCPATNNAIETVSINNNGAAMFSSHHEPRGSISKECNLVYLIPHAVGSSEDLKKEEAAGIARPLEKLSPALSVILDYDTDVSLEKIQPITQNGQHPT
Method in brief: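 Tetracycline-induced HEK293 TREx D1 cells, force-coupled to calcium signalling, were dye-loaded with a no-wash calcium kit. Compound was pin-added after a 10 s baseline. Fluorescence was read kinetically at 1 cycle/s for 180 s, with calcium rises flagged as agonism.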
Note: 0% is about no effect.

Row | SMILES | activation
1 | COc1ccc(-c2ccc(CNCCCN3CCOCC3)o2)cc1Cl | 3.69%
2 | Cc1ccc(S(=O)(=O)N2CCC(C(=O)Nc3cc(C)ccc3C)CC2)cc1 | 1.28%
3 | O=S(=O)(NCC1CC1)c1ccc(F)c(Cl)c1 | 0.965%
4 | CC(C)Cc1cc(C(=O)Nc2cc(Br)ccc2O)no1 | -1.17%
5 | CCn1cc(C(=O)NCc2ccc(C)cc2)c(=O)c2cc(S(=O)(=O)N3CCc4ccccc4C3)ccc21 | -1.37%
6 | O=C(CSc1ccc([N+](=O)[O-])cn1)Nc1ccc(N2CCOCC2)cc1 | 0.916%
7 | CC(C)(C)N(Cc1ccccc1)C(=O)c1ccncc1 | -0.455%
8 | CC(C)CCn1cnc2c1c(=O)n(CC(=O)NC(N)=O)c(=O)n2Cc1ccccc1 | 1.24%
9 | c1ccc(COc2ccccc2CNCc2cccnc2)cc1 | 34.6% (active)
10 | Cc1ccc(NC(=O)COC(=O)CNC(=O)c2ccc(Cl)cc2Cl)cc1S(=O)(=O)N1CCOCC1 | 31.1% (active)
11 | c1ccc(-n2nnnc2NC2CCCCCC2)cc1 | 112% (active)
12 | O=C(O)CCCCCCCCc1cn(CN2C(=O)c3ccccc3C2=O)nn1 | 2.36%
13 | Cc1ccccc1CNC(=O)C1CCCN(S(=O)(=O)N(C)c2ccc(F)cc2)C1 (centres undefined) | 2.76%
14 | COc1ccccc1OCCC(=O)OCC(=O)NCc1ccccc1 | -0.432%
15 | CCOc1ccc(-n2c(C)nc3c(cnn3-c3ccc(C)cc3)c2=O)cc1 | 0.209%
16 | CC(=O)N1CCc2cc(Br)cc(S(=O)(=O)CCC(=O)NCCc3ccc(Cl)cc3)c21 | 1.1%
17 | COc1ccccc1CNC(=O)C(=O)NCC(c1cccs1)S(=O)(=O)c1cccs1 (centres undefined) | 7.48%
18 | CCOc1ccc(CN2CCN(Cc3c[nH]c4ccccc34)CC2)cc1 | 33.4% (active)
19 | COc1cccc(CN(C)CC(O)COC(c2ccccc2)c2ccccc2C)c1 (centres undefined) | 5.2%
20 | COc1ccc(-n2ccnc(NCCc3ccc(Cl)cc3)c2=O)cc1OC | 1.51%
21 | CC1CCCN(c2cc3c(cc2F)c(=O)c(S(=O)(=O)c2cccc(Cl)c2)cn3Cc2ccccc2)C1 (centres undefined) | -0.839%
22 | CCOc1ccc(-c2nonc2NC(=O)c2oc3ccc(CC)cc3c2C)cc1 | 5.77%
23 | O=S(=O)(NCC(c1ccco1)N1CCOCC1)c1cc(F)ccc1F (centres undefined) | -2.87%
24 | COC(=O)c1cc(S(=O)(=O)NC2CCN(Cc3ccccc3)CC2)cn1C | 6.94%

— PubChem BioAssay AID504660 (National Center for Advancing Translational Sciences (NCATS), 2011)
